From ChEMBL document CHEMBL3433997, “St. Jude Leishmania screening dataset” (2016)

Experiments:
Type in all cases: functional
[1] = biological target: Solute carrier family 2, facilitated glucose transporter member 1 (Homo sapiens) (UniProt P11166); assay: ST_JUDE_LEISH: Cytotoxicity at 2uM final concentration against transgenic Leishmania Mexicana promastigotes LmGLUT1 that are glucose transport deficient and complemented with the human glucose transporter GLUT1. Activity is measured by DNA content using SYBR green in vitro
[2] = biological target: Hexose transporter 1 (Plasmodium falciparum) (UniProt O97467); assay: ST_JUDE_LEISH: Cytotoxicity at 2uM final concentration against transgenic Leishmania Mexicana promastigotes LmPfHT that are glucose transport deficient and complemented with the Plasmodium falciparum hexose transporter. Activity is measured by DNA content using SYBR green in vitro
[3] = biological target: Glucose transporter (Leishmania mexicana) (UniProt O61059); assay: ST_JUDE_LEISH: Cytotoxicity at 2uM final concentration against transgenic Leishmania Mexicana promastigotes LmGT2 that are glucose transport deficient and complemented with the L. Mexicana glucose transporter 2. Activity is measured by DNA content using SYBR green in vitro

Chain of Solute carrier family 2, facilitated glucose transporter member 1 (Homo sapiens) (P11166 whole entry): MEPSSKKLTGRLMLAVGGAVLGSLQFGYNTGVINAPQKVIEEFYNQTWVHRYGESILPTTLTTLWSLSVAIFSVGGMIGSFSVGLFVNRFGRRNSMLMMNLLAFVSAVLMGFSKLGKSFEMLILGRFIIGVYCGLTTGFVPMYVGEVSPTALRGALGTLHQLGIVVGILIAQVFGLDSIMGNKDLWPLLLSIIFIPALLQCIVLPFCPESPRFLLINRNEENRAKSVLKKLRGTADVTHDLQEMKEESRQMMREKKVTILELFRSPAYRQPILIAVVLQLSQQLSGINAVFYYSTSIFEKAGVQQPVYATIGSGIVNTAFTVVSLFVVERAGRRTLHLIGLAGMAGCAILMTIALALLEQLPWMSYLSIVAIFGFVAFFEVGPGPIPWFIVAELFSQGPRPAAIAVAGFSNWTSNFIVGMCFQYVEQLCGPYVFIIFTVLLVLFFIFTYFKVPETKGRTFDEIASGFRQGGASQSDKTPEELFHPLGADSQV

`COc1ccc(-c2cnc(N)nc2N)cc1Cl` showed an inhibition [1] of 1.93%, an inhibition [2] of 1.5% and an inhibition [3] of 2.06%.

With `COc1ccc(CCN(C)CCOc2ccc(NC(=O)c3cccc4cc5ccccc5nc34)cc2)cc1OC` the inhibition [1] was 2.4%, the inhibition [2] was 1.69% and the inhibition [3] was 1.88%.

`CCCc1ccc(S(=O)(=O)NC2CCN(c3ccnc(Nc4ccc(OC)cc4)n3)C2)cc1` (stereo not drawn) gave an inhibition [1] of 8.11%, an inhibition [2] of 9.89% and an inhibition [3] of 9.64%.

For `Cc1cc(N[C@@H](CC(C)C)C(=O)NCc2cccc(F)c2)nc(NCCc2ccc(F)cc2)n1`, the inhibition [1] was 4.5%, the inhibition [2] was 7.16% and the inhibition [3] was 4.36%.

`O=C(Cc1ccccc1)NC1CCN(c2ccnc3cc(Cl)ccc23)C1` (stereo not drawn) showed an inhibition [1] of 2.05%, an inhibition [2] of 2.03% and an inhibition [3] of 3.56%.

With `CNCc1cccc2nc(-c3ccc(Cc4cc(Cl)ccc4OCC(C)C)o3)[nH]c12` the inhibition [1] was 4.31%, the inhibition [2] was 2.61% and the inhibition [3] was 3.52%.

`Cc1n[nH]c2ccc(-c3cc(OC[C@@H](N)Cc4ccccc4)cnc3-c3ccc(OCc4cccc(F)c4)cc3)cc12` gave an inhibition [1] of -0.24%, an inhibition [2] of 0.68% and an inhibition [3] of -0.73%.

With `O=[N+]([O-])c1ccc2c(-c3ccccc3)c(-c3ccccc3)n(O)c2c1` the inhibition [1] was 2.37%, the inhibition [2] was 3.54% and the inhibition [3] was 0.3%.

`COc1ccccc1Oc1c(N(C)S(=O)(=O)c2ccc(C(C)C)cc2)nc(C(F)(F)F)nc1N(C)S(=O)(=O)c1ccc(C(C)C)cc1` was tested, and the inhibition [1] was 0.63%, the inhibition [2] was 1.97% and the inhibition [3] was 1%.

`CCCCn1c(Sc2ccc(C#N)c([N+](=O)[O-])c2)nnc1-c1ccc(OC)cc1` gave an inhibition [1] of 3.24%, an inhibition [2] of 2.64% and an inhibition [3] of 0.78%.

Work on `COc1ccc2nccc(N3CCN(CCNCc4ccc5c(n4)NC(=O)CO5)CC3)c2n1` yielded an inhibition [1] of 11.2%, an inhibition [2] of 9.11% and an inhibition [3] of 10.1%.

In the case of `O=C(CC(c1ccccc1)c1ccccc1O)N1CCOCC1` (stereo not drawn), the inhibition [1] is reported as 0.4%, the inhibition [2] is reported as 1.12% and the inhibition [3] is reported as -0.06%.

In the case of `O=[N+]([O-])c1ccccc1/C=N/Nc1ccnc2ccc(C(F)(F)F)cc12`, the inhibition [1] is reported as -0.59%, the inhibition [2] is reported as 2.42% and the inhibition [3] is reported as 0.08%.

Compound `COc1ccccc1N(C)CCNc1cc(C)nc(Nc2ccc(C)cc2)n1` has an inhibition [1] of 8.84%, an inhibition [2] of 7.28% and an inhibition [3] of 1.83%.

Work on `CC(Cc1ccc(Cl)cc1)Nc1nc(NC2CCCC2)nc(N2CCC(C#N)(c3ccccc3)CC2)n1` (stereo not drawn) yielded an inhibition [1] of 8.45%, an inhibition [2] of 5.49% and an inhibition [3] of -0.98%.

For `COc1cc2nc(N3CCC(CNC(=O)c4cc(Br)c(Br)s4)CC3)nc(N)c2cc1OC`, the inhibition [1] was 9.57%, the inhibition [2] was 9.82% and the inhibition [3] was 6.92%.
